The supplement of paper PMC6555819

Columns and labels:
Assay in all cases: PBM binding z-score (relative to random genomic background probes); higher = stronger binding; sequences stand for … in GC…GCGATTGACAGCGTAGAATGAAGG
[1] = tested on: PPARg:RXRa DBDmut IVT, anti-RXR (DBD mutation: RXRa K156A/R161A, NR concentration 270 nM, RXRa partner concentration 90 nM)
Procedure, shortened: (§1)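 The probes on custom Agilent 4×180K protein-binding microarrays were double-stranded, with 34-nt variable regions bearing direct-repeat seeds, single-nucleotide variants, half-site ablations and random human genomic background sequences. Incubation lasted 1 h with ligand-free nuclear receptor dimers in PBS pH 7.4, 2% milk, 0.02% Triton X-100, 1 mM DTT, 0.2 mg/mL BSA and 0.4 mg/ml salmon testes DNA. Antibodies against each partner (one per run) detected bound dimers, and fluorescence scans were regression-normalized. Binding z-scores take the random background probes as reference.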

[2] = tested on: PPARg:RXRa IVT, anti-PPARg (NR concentration 270 nM, RXRa partner concentration 90 nM)
Procedure, shortened: as §1

[3] = tested on: PPARg DBDmut:RXRa IVT, anti-PPARg (DBD mutation: PPARg1 K132A/R137A, NR concentration 270 nM, RXRa partner concentration 90 nM)
Procedure, shortened: as §1

[4] = tested on: PPARg DBDmut IVT, anti-PPARg (DBD mutation: PPARg1 K132A/R137A, NR concentration 270 nM)
Procedure, shortened: as §1

[5] = tested on: PPARg homodimer (NR concentration 180 nM)
Procedure, shortened: as §1

[6] = tested on: PXR:RXRa (NR concentration 270 nM, RXRa partner concentration 90 nM)
Procedure, shortened: as §1

[7] = tested on: PXR homodimer (NR concentration 270 nM)
Procedure, shortened: as §1

[8] = tested on: RARa:RXR (NR concentration 270 nM, RXRa partner concentration 90 nM)
Procedure, shortened: as §1

[9] = tested on: RARa homodimer (NR concentration 270 nM)
Procedure, shortened: as §1

[10] = tested on: RARb:RXRa (NR concentration 270 nM, RXRa partner concentration 90 nM)
Procedure, shortened: as §1

Sequence | PBM binding z-score [1] | PBM binding z-score [2] | PBM binding z-score [3] | PBM binding z-score [4] | PBM binding z-score [5] | PBM binding z-score [6] | PBM binding z-score [7] | PBM binding z-score [8] | PBM binding z-score [9] | PBM binding z-score [10]
TAGCCTAGGTCATGGGCAAGTATACCACGCGAAC | 1.64 | 3.48 | -0.144 | 0.186 | 1.13 | 1.51 | -0.303 | 2.48 | -0.000605 | 4.09
AGAATAAGGTTAAGATCAGGGAAACAGAATACAT | 1.89 | 1.76 | 1.42 | 1.21 | 1.6 | 1.18 | 0.822 | 1.93 | 1.11 | 2.46
ACTATTAGTTTACTTAGGGCAACCGATACGACGC | 0.826 | 0.924 | 0.857 | 1.39 | 0.166 | 0.669 | 1.14 | 0.64 | 0.904 | 1.04
GCGATTAGTTGAAAGGGCAACCGAATGATTCTCG | 0.242 | 0.29 | -0.291 | -0.4 | 0.619 | 0.575 | 0.0647 | 1.43 | -0.197 | 1.87
TTACCAAGCTGAAGGTCGTTGATCCCTCTGTAGA | -0.256 | -0.224 | -1.71 | -1.67 | -0.217 | 1 | -0.159 | 0.87 | -1.08 | 0.656
ATATGTAGGTTAGCTGGGATCATTCAGACTAGGC | 6.87 | 5.92 | 1.97 | 2.29 | 0.83 | 1.21 | 0.543 | 0.547 | 0.6 | 0.723
GTACCAAGGTGAATAGGTCGGTGATGAGTAGGCG | 1.48 | 2.82 | -0.0174 | 0.489 | 0.98 | 0.296 | 0.0352 | 1.02 | 0.441 | 1.86
CCGAGTAGGCTATGGGGCATTCAGGCAACGGTGA | 0.771 | 0.867 | -0.695 | -1.15 | -0.376 | -0.862 | -0.647 | -0.583 | -0.463 | -0.102
CGTACTGGGCCACGAAAGGTCATTGATTCAGTGA | 5.64 | 5.82 | 1.54 | 0.503 | 4.05 | 5.71 | 2.11 | 5.78 | 1.22 | 4.17
AGTCAAAGTTCACCTAGGTAACGTAAGATATGCT | 1.22 | 4.08 | 1.35 | 1.84 | 2.06 | 4.76 | 3.76 | 3.95 | 1.51 | 4.99
CCTCGGAGGACAGCAGGAGGTCAGAGCTGCCAGA | -0.448 | -0.212 | -1.03 | -2.54 | 1.7 | 1.55 | 0.245 | 1.79 | 0.518 | 2.62
ACTTGCGGGTCAACGAGGTTATAGCACGCGTATA | 5.15 | 4.85 | 1.36 | 0.482 | 2.04 | 4.86 | 3.57 | 5.03 | 1.02 | 3.83
GCTGCTAGGTCAGGTTGGCCAGCTAACGGGTACG | 2.74 | 2.24 | -0.719 | -0.956 | 0.0382 | -0.079 | -0.624 | 0.336 | -0.755 | 3.1
ATATGTAGGTTAGCTGGGGGCATTCAGACTAGGC | 6.79 | 6.14 | 4.18 | 5.68 | 1.96 | 4.39 | 1.88 | 2.5 | 1.27 | 2.25
GCGACTGGGGCAAAGCAGGTTGCCATAAGGTTGG | 4.34 | 3.1 | -0.486 | -0.871 | -0.00419 | -0.373 | -0.521 | -0.163 | -0.719 | 0.412
AGAATGAGGTTATACGTAGATGAGGGAAGAAAGT | 3.97 | 2.32 | 1.45 | 0.893 | 1.18 | 1.18 | 0.759 | 1.96 | 0.66 | 1.57
ATCTCTAGGTAAGCAAGTTCAGTGAATGCCGAAC | 1.64 | 1.7 | 0.134 | -0.0297 | 0.55 | 1.37 | 1.12 | 0.257 | 0.268 | 0.858
CTTGCTAGGTCAATGGTCAGCTAAAGCAGCTCGC | 5.14 | 4.93 | -0.161 | 0.902 | 0.936 | 0.794 | -0.623 | 1.83 | -0.394 | 3.79
ATCTCTAGGTATAGTTCAGTGAAAGATCGATAGA | 0.435 | 0.496 | 1.64 | 2.13 | 1.8 | 0.83 | 1.11 | 1.08 | 1.34 | 1.15
AGTCAAAGTTCAGGACTAGGTAACGTAAAGCACG | 0.593 | 3.09 | 0.657 | 0.484 | 1.73 | 2.41 | 1.04 | 2.4 | 1.11 | 4.13
CGTCCAAGGTCAAAGGCCAGTGAAGAGATGACGG | 3.42 | 4.02 | 0.425 | 0.106 | 3.37 | 4.39 | 0.655 | 5.25 | 0.426 | 5.29
CATACAGGCTCAGCTAGGCCAGAGTAGGGACGGC | -0.65 | -0.492 | 0.0955 | -0.224 | 0.112 | -0.899 | -0.356 | -0.727 | -0.19 | -0.283

Sequence | PBM binding z-score [1] | PBM binding z-score [2] | PBM binding z-score [3] | PBM binding z-score [4] | PBM binding z-score [5] | PBM binding z-score [6] | PBM binding z-score [7] | PBM binding z-score [8] | PBM binding z-score [9] | PBM binding z-score [10]
CAAACTAGGTCACAGAGGTCAAAGTACGTGCGTA | 8.25 | 9.23 | 3.28 | 3.36 | 6.01 | 7.09 | 11.9 | 7.54 | 2.98 | 5.38
GCATATAGGTAATACAAGGTGAAACTCCGATTGT | 4.64 | 3.25 | 1.19 | 0.842 | 0.705 | 0.857 | -0.379 | 1.52 | 0.524 | 0.667
ACTATTAGTTGACTTATGGCAACCGATACGACGC | 0.0133 | 0.165 | 1.06 | 1.08 | 0.983 | 0.367 | 0.358 | 0.397 | 1.2 | 0.351
CAAACTAGGTCACGGAGGTCAAAGTCCGTGCGTA | 8.69 | 9.3 | 5.33 | 6.03 | 5.85 | 6.63 | 10.4 | 7.02 | 2.61 | 5.34
CCTACTGGGCCAAGGTCACTGATCAGTCAAAGCA | 4.22 | 4.98 | -0.183 | -0.598 | 2.26 | 3.02 | 0.241 | 3.49 | 0.0362 | 3.73
ATATCTAGGTAAAGTTCAGTGAAAGATCGATAGA | 6.18 | 5.91 | 1.87 | 1.59 | 1.46 | 1.95 | 1.41 | 1.52 | 1.3 | 2.74
AGAATGAGGTTATACGTAGATCAGAGAAGAAAGT | 3.8 | 2.41 | 0.986 | 0.988 | 1.35 | 1.1 | 0.455 | 1.51 | 0.376 | 1.38
CAAACTAGGTCAAGGGCAAAGTCGGTTTGTGCCA | 8.17 | 8.56 | 2.21 | 2.46 | 3.97 | 2.25 | 0.415 | 2.77 | 0.377 | 4.27
ACTAGCAGGGCAAGTTTGGGTCACTCAAACAAAG | 2.04 | 1.96 | -0.127 | -0.121 | 0.449 | 1.13 | -0.488 | 2.07 | -0.817 | 2.43
AGTCAAAGTTCATCTAGGTAGCGTAAGATATGCT | 0.422 | 2.98 | 1.02 | 1.02 | 2.55 | 4.98 | 6.74 | 3.75 | 1.85 | 4.8
GCATGTAGATCAAGGTTAAGAAAGACTAAGCTAA | 1.08 | 0.797 | -0.718 | -0.329 | -0.173 | 0.293 | -0.179 | 0.536 | -0.356 | 0.552
GCGACTGGGGCATCAGCAGGTTGCCATAACTTAA | 3.45 | 2.85 | 0.246 | -0.846 | -0.258 | -0.58 | -0.422 | -0.453 | -0.648 | 0.207
GCTTGTAGACCAAGGTTAAGAAAGACTAAGCTAA | 1.25 | 0.819 | 0.464 | 0.161 | -0.164 | 0.252 | -0.358 | 0.313 | 0.313 | 0.654
AGTATGAGGTTATTAAGATCAGGGAATTGCGGTC | 0.549 | 1.51 | 1.49 | 0.314 | 1.11 | 1.5 | 0.942 | 1.55 | 1.05 | 1.4
TCTTGTAGCTCAACAGGAGGTTAAGAAAGATCGA | 0.679 | -0.415 | 0.889 | 0.0315 | -0.822 | 0.474 | -0.26 | 0.724 | -0.715 | -0.0252
TAGCGTAGGTCATGCGGGCCAGTATAGTGTCGGC | 0.799 | 2.08 | 0.502 | -0.521 | 0.769 | 2.18 | -0.691 | 2.98 | -0.473 | 3.77
TATACAGGGTCAAAGGCGAGAGTACGAATGTCGA | 2.19 | 4.69 | 2.38 | 1.65 | 2.22 | 3.85 | 0.6 | 4.91 | 0.979 | 4.45
CCGACTGGGGCAGAAAGGTAACCATACCATCCGG | 1.07 | 1.73 | -0.318 | -1.27 | 0.0459 | -0.419 | -0.488 | -0.0683 | -0.0732 | 0.706
TCTGCTAGGTCAGTTGGTCAGCTAACGAGCTGCC | 2.77 | 3.08 | -0.303 | 0.752 | 0.0124 | 0.0781 | -0.754 | 0.864 | -0.941 | 3.35
CCGAGTAGGTGATGGGGCATTCAGGCAACGGTGA | 2.92 | 3 | 0.0749 | -1.06 | 0.758 | -0.262 | -0.379 | -0.226 | -0.778 | 0.297
TAGCCTAGGTCAGATAGGGCCAGTATACGCTATA | 0.509 | 1.38 | 0.269 | 0.324 | 0.391 | 1.37 | -0.14 | 0.802 | -0.488 | 3.05
CAAACTAGGTCACAGAGGTCTAAGTCCGTGCGTA | 8.53 | 8.91 | 1.68 | 1.67 | 0.929 | 2.54 | 0.546 | 2.8 | 0.421 | 4.13
